SUMO Mot1 rescue – yeast Mot1-301 growth rescue at high temperature, primary screen, SUMOylation pathway inhibitor project, S. cerevisiae, ATP luminescence, 38.5C; growth rescue, % at 18.8 µM; 1% of 320,000 active; S. cerevisiae Mot1-301 growth rescue; percent above DMSO median, 100 means doubled; AID 2716, 2010;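 active means every valid replicate shows activation above 250% relative to neutral control wells; inactive means the rest, any valid replicate at or below 250%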;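 further: OY570 slx delta 5 strain wells were the positive control but not used for scaling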
VLA-4 inh – inhibition in human VLA-4 binding assay, primary screen, VLA-4 allosteric modulator project, MLPCN library, flow cytometry, VLA-4 expressing cells; Integrin alpha-4 (Homo sapiens), P13612; ligand binding flow cytometry; inhibition, % (about 7 µM as worked out from the volumes in the protocol); 0.2% of 330,000 active; AID 2557, 2010; in the data active means inhibition above about 50%
Target sequence (P13612 whole entry, looked up): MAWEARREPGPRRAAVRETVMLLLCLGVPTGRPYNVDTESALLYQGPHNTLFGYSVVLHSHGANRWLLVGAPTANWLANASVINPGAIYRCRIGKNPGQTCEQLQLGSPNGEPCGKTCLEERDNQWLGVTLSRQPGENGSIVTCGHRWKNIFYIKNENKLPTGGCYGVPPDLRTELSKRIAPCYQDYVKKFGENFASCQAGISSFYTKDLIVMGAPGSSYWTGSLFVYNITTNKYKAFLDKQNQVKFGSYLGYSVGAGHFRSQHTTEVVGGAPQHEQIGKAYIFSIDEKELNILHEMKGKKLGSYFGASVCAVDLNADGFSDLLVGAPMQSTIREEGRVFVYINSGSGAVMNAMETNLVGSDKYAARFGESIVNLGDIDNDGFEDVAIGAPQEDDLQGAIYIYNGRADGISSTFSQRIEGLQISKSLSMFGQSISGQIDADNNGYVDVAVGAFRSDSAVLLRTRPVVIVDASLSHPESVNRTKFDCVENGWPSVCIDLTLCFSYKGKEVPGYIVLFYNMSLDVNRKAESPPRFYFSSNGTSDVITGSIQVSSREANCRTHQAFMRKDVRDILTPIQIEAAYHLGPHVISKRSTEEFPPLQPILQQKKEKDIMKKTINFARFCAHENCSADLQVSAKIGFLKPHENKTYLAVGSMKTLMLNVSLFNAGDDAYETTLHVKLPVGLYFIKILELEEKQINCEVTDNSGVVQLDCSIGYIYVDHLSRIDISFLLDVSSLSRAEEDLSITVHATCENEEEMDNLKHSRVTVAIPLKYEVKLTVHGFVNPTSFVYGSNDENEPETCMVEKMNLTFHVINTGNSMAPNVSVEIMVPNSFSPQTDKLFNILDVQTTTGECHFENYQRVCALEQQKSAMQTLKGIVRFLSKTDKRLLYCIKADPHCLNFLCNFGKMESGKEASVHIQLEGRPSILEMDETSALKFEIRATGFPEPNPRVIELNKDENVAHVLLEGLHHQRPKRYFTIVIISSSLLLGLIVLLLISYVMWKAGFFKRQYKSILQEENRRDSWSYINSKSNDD
ALR inh – inhibitors of human ALR sulfhydryl oxidase, primary screen, biochemical, H2O2 detection, HRP-luminol luminescence, single point | FAD-linked sulfhydryl oxidase ALR (Homo sapiens), P55789 | purified ALR, DTT oxidation | inhibition, % (test concentration not listed) | 3.8% of 290,000 active | AID 485317, 2010;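 active means mean replicate inhibition above about 79%, with every replicate also reaching it, limit read from the data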
Efflux pump mplx – inhibitors of Candida efflux pumps in yeast, primary screen, S. cerevisiae, Nile Red, multiplex | S. cerevisiae Candida pump triplex | inhibition, % at 10 µM | AID 485275, 2010 | 0.44% of 330,000 active;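 active means plate passing quality check with inhibition over a set limit, or well fluorescence over plate mean plus 4 SD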;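 further: Nile Red retained in pooled yeast measured as flow cytometry median fluorescence; 0% = buffer negative control and 100% = Enniatin B positive control; higher means more Nile Red kept so more efflux inhibition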
A1 inh – caspase 3/7 activation in MEF A1-2A-BIM cells, primary screen, A1 inhibitor project, cell-based, luminescence, HTS. Caspase-Glo 3/7 luminescence, 3 h; percent of clofoctol response, vehicle zero. caspase activation, % (no concentration beside the values). 0.066% of 330,000 active;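 active means over half of replicate activation scores above 10%, or exactly half above 10 with the replicate mean above 10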
AHR activator – AHR activators, primary screen, cell-based, luminescence, luciferase reporter, human. Aryl hydrocarbon receptor (Homo sapiens), P35869. activation, % at 5 µM. AHR-responsive luciferase reporter cells. 2.5% of 320,000 active. AID 2796, 2010; in the data active means activation above about 47%;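 further: 0% = vehicle wells and 100% = reference agonist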
* marks the source's active call; other numbers are inactive results; . = no result shown. Rows were chosen to be rich in hits. Some 7.2% of all compounds tested hit in one or more screens of this group.

SMILES	SUMO Mot1 rescue	VLA-4 inh	ALR inh	Efflux pump mplx	A1 inh	AHR activator
CCCNC(=O)c1csc(Nc2cccc3ccccc23)n1	123	4	-46	0	0	34
COc1cc(C(=O)/C=C/c2cccnc2)ccc1O	56	2	100*	0	0	12
CCc1noc(C)c1C(=O)Nc1ccc(C#N)cc1	5	4	-9	0	0	2
CC(NC(=O)c1cccc(N(C)C)c1)c1ccc(-n2ccnc2)cc1 (stereo not given)	18	2	98*	0	1	18
CC1(C)Oc2ccc(C(=O)NC3CC3)cc2N(CC(=O)N2CCOCC2)C1=O	-15	3	-3	0	-1	74*
O=C(CSc1nnc(CNC(=O)c2ccco2)o1)Nc1cccc(Cl)c1	77	1	-3	0	-1	5
CC(C)n1c(=S)[nH]c2scc(-c3cccs3)c2c1=O	-17	0	90*	0	-1	29
Cc1ccc(NC(=O)c2ccc(N/N=C/c3cccc(O)c3)c([N+](=O)[O-])c2)cc1	214	1	-24	0	36*	3
O=C(Nc1ccc(F)cc1)Nc1ccc2c(c1)OCO2	-5	-7	-24	0	-8	67*
CCOC(=O)C1CCCN(C(=O)c2ccc3ncsc3c2)C1 (stereo not given)	7	-2	96*	0	-1	1
Cc1ccccc1NCc1nc2ccccc2n1C	2	13	46	0	-6	79*
Cn1ccc(C(=O)N/N=C/c2cccnc2)n1	110	4	1	0	-2	14
CCOc1cc(/C=N/NC(=O)CCn2nc(C)cc2C)ccc1O	-3	7	99*	0	0	6
Cc1cc(N2CC(C)OC(C)C2)nc(C(C)C)n1 (stereo not given)	8	3	1	0	1	-1
O=c1[nH]c(/C=C\c2ccc(O)cc2)nc(O)c1[N+](=O)[O-]	0	-6	97*	0	0	-2
Fc1ccc2[nH]c3c(N4CCc5ccccc5C4)ncnc3c2c1	122	8	-3	0	0	-3
CCN(CC)c1ccc(C2C(C(=O)OCCOC)=C(C)NC3=C2C(=O)CC(C)(C)C3)cc1 (stereo not given)	1	2	99*	0	0	3
Cc1ccc(C(=O)NN2CCOCC2)cc1	8	3	98*	0	0	3
CCn1nc(C)c(C2C(C#N)=C(N)OC3=C2C(=O)CCC3)c1C (stereo not given)	-12	8	-6	0	-2	0
c1ccc(-n2nnnc2Oc2ccc(-n3ccnc3)cc2)cc1	688	11	-3	0	0	72*
CCOc1cc(/C=C2\SC(=S)N(NS(=O)(=O)c3ccccc3)C2=O)ccc1O	33	-76	99*	0	-1	1
O=c1[nH]c2ccccc2nc1Cc1ccc([N+](=O)[O-])cc1	-8	-3	95*	0	-1	7
CCOC(=O)c1c(NC(=O)COC(=O)CCS(=O)(=O)c2ccc(C)cc2)sc(C)c1C	-7	0	94*	0	1	7
Cn1c2ccccc2c2cc(/C=C(\NC(=O)c3ccccc3)C(=O)O)ccc21	113	2	86*	0	2	13
O=C(CCc1c[nH]c2ccccc12)NCCc1ccc(O)cc1	-24	5	85*	0	0	5
SMILES	SUMO Mot1 rescue	VLA-4 inh	ALR inh	Efflux pump mplx	A1 inh	AHR activator
O=C(COC(=O)Cc1ccc(Br)cc1)NCc1ccc(F)cc1	14	6	-21	0	0	0
O=C(/C=C/c1ccc(O)c(O)c1)c1ccccc1O	-16	-1	100*	0	-8	-5
O=C(N/N=C/c1ccc(O)cc1)c1cc[n+](Cc2ccccc2)cc1	-22	1	99*	0	-1	2
CC1C=CCC2C(=O)N(c3cccc(C(=O)NCc4ccccc4)c3)C(=O)C12 (stereo not given)	4	11	-4	0	0	-1
Cc1cc(NC(=S)N(CCCN2CCOCC2)Cc2ccco2)ccc1Cl	-12	-1	-5	0	0	18
Cc1cc(Br)cc2cn[nH]c12	.	-2	-8	0	0	2
CC(=O)c1ccc(OCC(O)CN2CCN(CCN3C(=O)c4cccc5cccc(c45)C3=O)CC2)cc1 (stereo not given)	17	7	-22	0	0	-8
COC(=O)CN(C(=S)Nc1ccc(F)cc1)C1CC(=O)N(c2ccc(OC)cc2)C1=O (stereo not given)	-3	-9	10	0	0	1
CCOC(=O)c1c(-c2cccc(C)c2)csc1NC(=O)C1CC=CCC1C(=O)O (stereo not given)	-7	-2	98*	0	-1	4
Oc1[nH]c2ccc(Br)cc2c1N=Nc1ccc(C(F)(F)F)cn1	58	-7	-14	0	1	64*
O=C(O)/C=C/C(=O)Nc1ccc(C2(c3ccc(NC(=O)/C=C/C(=O)O)cc3)c3ccccc3-c3ccccc32)cc1	224	5	98*	0	0	-1
CCCCOc1ccc(C(=O)C(CN2CCOCC2)c2ccccc2)cc1 (stereo not given)	106	14	6	0	1	5
CN(Cc1ccccc1)C(=S)NC(=O)C1CCCCC1	8	3	-18	0	2	0
O=C(NC(=S)NNC(=O)c1ccco1)c1ccccc1	-12	5	88*	0	0	2
Cc1cc2nnc(SCC(=O)Nc3ccc(Cl)cc3)n2c(N)n1	13	10	-4	0	0	2
CC1CCCN(CCCOc2ccc(Cl)cc2Br)C1 (stereo not given)	482*	7	-2	0	-1	5
Cn1cc([N+](=O)[O-])c(C(=O)N2CCCCCC2)n1	2	-2	-3	0	1	-2
O=C(O)c1ccc(-n2c(-c3cc(-c4ccco4)[nH]n3)n[nH]c2=S)cc1	.	-1	96*	0	0	-1
CCn1c(NCc2cc(OC)c(OC)c(OC)c2)nc2ccccc21	-1	8	97*	0	0	6
C/C(=N\NC(=O)c1cc(C)nc2ccc(C)cc12)c1ccncc1	4	-1	-6	0	0	.
CN(C(=O)COC(=O)CCc1nc2ccccc2c(=O)[nH]1)C1CCS(=O)(=O)C1 (stereo not given)	.	-4	.	0	0	5

Screens deposited in PubChem by several laboratories.
